Hits are enriched below; roughly 2.4% of the tested compounds scored in any of these assays.
D2 ag-1 = HTS Assay for Allosteric Agonists of the Human D2 Dopamine Receptor: Primary Screen for Agonists; HEK293 T-REx D2 cells, calcium flux agonist mode; activation, % at 2 µM; hit rate 0.53% among 340,000; AID 485358, 2010;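 active means activation over 3 SD above normal in the single-dose calcium agonist read, cut at about 30% in these data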; further: 0% is about no effect
Target sequence (P14416 whole entry, looked up): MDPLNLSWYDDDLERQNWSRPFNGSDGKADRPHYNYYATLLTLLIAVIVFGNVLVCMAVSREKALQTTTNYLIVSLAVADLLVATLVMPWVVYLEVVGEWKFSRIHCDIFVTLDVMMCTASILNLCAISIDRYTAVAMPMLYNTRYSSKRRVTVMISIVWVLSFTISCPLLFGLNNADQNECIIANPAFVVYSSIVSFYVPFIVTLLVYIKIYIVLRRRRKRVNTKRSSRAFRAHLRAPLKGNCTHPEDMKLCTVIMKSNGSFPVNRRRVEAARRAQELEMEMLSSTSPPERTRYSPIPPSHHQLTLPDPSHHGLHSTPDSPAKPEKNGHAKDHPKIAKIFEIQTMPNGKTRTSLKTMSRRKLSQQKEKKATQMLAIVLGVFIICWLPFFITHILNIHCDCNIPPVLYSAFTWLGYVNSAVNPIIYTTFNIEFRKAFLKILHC
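Tetracycline-induced HEK293 Trex cells with D2 receptor force-coupled to calcium signaling, plated overnight at 30 C and loaded with no-wash calcium dye. Calcium flux read kinetically for 180 s after compound addition; responses flag agonists.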
D2 PAM-1 = HTS Assay for Positive Allosteric Modulators of the Human D2 Dopamine Receptor: Primary Screen for Potentiators | D(2) dopamine receptor (Homo sapiens), P14416 | HEK293 T-REx D2, calcium flux, EC20 dopamine potentiation | potentiation, % at 10 µM | hit rate 0.34% among 340,000 | AID 485347, 2010;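 active means potentiation over 3 SD above the plate norm, cut at about 30% in these data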; further: 0% is about no effect
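Calcium flux readout, no-wash dye, 1 read/s. Inducible HEK293 Trex D2 line, overnight 30 C. Compound alone 180 s (agonist flags), then EC20 dopamine, another 180 s to score potentiation.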
D2 antag = HTS Assay for Allosteric Antagonists of the Human D2 Dopamine Receptor: Primary Screen for Antagonists; inhibition, % at 10 µM; AID 485344, 2010; hit rate 2% among 340,000; HEK293 TREx D2 cells, calcium flux, dopamine EC80; D(2) dopamine receptor (Homo sapiens), P14416; in the data active means inhibition above about 30%; inactive means below that, where a call was filed; further: 0% is about no effect
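Dopamine at EC80 is the agonist stimulus; test compounds precede it by 180 s. Calcium flux read kinetically in a force-coupled, inducible HEK293 T-REx D2 cell line.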
D2 PAM-2 = Beta-Arrestin HTS for Positive Allosteric Modulators of the Human D2 Dopamine Receptor: Potentiators; DiscoveRx D2 beta-arrestin cells, luminescence, 90 min; 100% = 57 uM dopamine signal; potentiation, % (no concentration beside the values); hit rate 0.23% among 360,000; AID 624464, 2012; in the data active means potentiation above about 50%; inconclusive means mostly about 30% to 49%
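PathHunter D2 cells, attached overnight at 37 deg C, received compound in DMSO plus dopamine at EC20 (50 nM final) for 90 min at 37 deg C. Beta-arrestin recruitment was read as luminescence after 1 h with detection reagent at ambient temperature.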
D2 ag-2 = Beta-Arrestin HTS for Positive Allosteric Modulators of the Human D2 Dopamine Receptor: Agonists; AID 624465, 2012; D(2) dopamine receptor (Homo sapiens), P14416; activation, % (test concentration not listed); DiscoveRx PathHunter D2 beta-arrestin, luminescence, 90 min; 100% = 57 uM dopamine signal; hit rate 0.084% among 360,000; in the data active means activation above about 40%; inconclusive means between about 15% and that limit
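DiscoveRx PathHunter D2 beta-arrestin cells (2,100/well) attached overnight, then compound-stimulated 90 min at 37 C in HBSS/10 mM HEPES/0.1% Tween-20 buffer; beta-galactosidase complementation read by luminescence after 1 h at ambient temperature. Dopamine 57 uM final (EC100) as control.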
D3 ag = qHTS of D3 Dopamine Receptor Agonist: D3 Dopamine Receptor B-arrestin Agonist Confirmatory Assay. hit rate 4% among 2,300. Potency, µM (highest dose often 76.9 µM), for inactives: at the highest dose activation, hits mostly activators. DiscoveRx D3 beta-arrestin cells, luminescence, 90 min. shares compounds with D2 ag-1;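 further: potency means the concentration at half of the fitted maximal effect; 100% = dopamine control response; nearly all actives have a fitted effect of over 70% in size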
D2 ag-3 = qHTS of D3 Dopamine Receptor Agonist: D2 Dopamine Receptor B-arrestin Agonist Counterscreen. hit rate 5.9% among 2,300. Potency, µM (series often up to 76.9 µM), for the others: at the highest dose activation, actives largely listed as activators. shares compounds with D2 ag-1. DiscoveRx PathHunter D2 beta-arrestin, luminescence, 90 min; response scale: percent relative to full dopamine signal; further: potency means the concentration at half of the fitted maximal effect; % of control where 0% means no effect; nearly all actives have a fitted effect of over 70% in size
* = called active by the depositor; ? = inconclusive; nt = no result given. Unless noted, the call rests on the fitted dose curve; in most records, active means well fitted activation curve with a large enough effect; inconclusive means small, poorly fitted or top-dose-only effect; inactive means flat fitted curve, though single readings scatter.

SMILES | D2 ag-1 | D2 PAM-1 | D2 antag | D2 PAM-2 | D2 ag-2 | D3 ag | D2 ag-3
CC(C)N1CC=C(c2c[nH]c3ccccc23)CC1 | nt | nt | nt | -39 | -1 | nt | nt
Cc1ccc(OCC(=O)Nc2ccc(Cl)cc2C(=O)c2ccccc2)cc1C | nt | -6 | nt | nt | nt | nt | nt
Cc1[nH]c2ccccc2c1C(=O)CN1CC=C(c2ccccc2)CC1 | 3 | -28 | 10 | -8 | -3 | nt | nt
N#CC1=C(N)Oc2c(c(=O)oc3ccccc23)C1c1ccncc1 (configuration not stated) | 0 | -8 | -11 | -7 | 0 | nt | nt
Cc1ccccc1CN1C(=O)C(C)N=C(c2ccccc2)c2ccccc21 (configuration not stated) | 1 | 1 | nt | nt | nt | nt | nt
NNC(N)=O | 0 | 2 | 31* | -4 | -5 | -20% | -3%
Fc1ccc(CNCCc2c[nH]c3ccccc23)cc1 | 1 | -15 | -17 | -22 | 4 | nt | nt
C1=C(c2ccccc2)CCNC1 | 40* | -29 | 43* | -9 | -2 | -9% | 1%
Cc1ccc(Cn2cccc(C(=O)Nc3ccc4c(c3)OCCO4)c2=O)cc1 | -1 | -1 | nt | nt | nt | nt | nt
N#Cc1cc2c(nc1SCC(=O)Nc1ccc(F)c(Cl)c1)C1CCN2CC1 | 0 | 3 | nt | nt | nt | nt | nt
CC1(C)CN=C(Nc2ccc(F)c(Cl)c2)S1 | 1 | 0 | 1 | -21 | -9 | nt | nt
CC(=O)NC1CC2CCC(C1)N2 (configuration not stated) | 0 | 36* | 12 | -13 | 0 | nt | nt
Clc1cccc(N2CCNCC2)c1Cl | 2 | -26 | 35* | -4 | -1 | nt | nt
CCCC1=Nc2cc(C(=O)NC3CCC(C)CC3)ccc2Sc2ccccc21 (configuration not stated) | nt | -5 | nt | nt | nt | nt | nt
CN1C[C@H](CO)C[C@@H]2c3cccc4[nH]cc(c34)C[C@H]21 | 84* | -33 | 96* | 53* | ? | ? | ?
Cc1ccc(-n2nc(C)c3c2NC(=O)CSC3c2ccc(O)cc2)cc1Cl (configuration not stated) | -2 | 8 | nt | nt | nt | nt | nt
CCc1nc(SC)ncc1C(=O)Nc1ccc(Cl)cc1C(=O)c1ccccc1 | -1 | nt | nt | nt | nt | nt | nt
CN1CC[C@@]23CCCC[C@@H]2[C@@H]1Cc1ccc(O)cc13 | nt | nt | nt | 2 | -5 | nt | nt
CC1(C)CSC(Nc2ccc(F)c(Cl)c2)=N1 | 0 | 32* | 12 | 13 | -1 | nt | nt
Cc1ccc(-c2nc(CN3C(=O)CN=C(c4ccccc4)c4ccccc43)c(C)o2)cc1 | nt | 3 | nt | nt | nt | nt | nt
CCCC12CN3CC(C)(CN(C1)C3c1ccccn1)C2=O (configuration not stated) | 0 | 6 | nt | nt | nt | nt | nt
COC(=O)C1C=C2c3cccc4[nH]cc(c34)CC2N(C)C1 (configuration not stated) | 79* | -30 | 62* | nt | nt | nt | nt
